Where a name gives a salt, the structure may show the parent alone.
System: NCI-H1688
Experiment: inhibition of cell viability relative to untreated control (fraction); higher = stronger growth inhibition, active = 0.5 or more
Conditions: 30 µM; 24 h
In short: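 Viability of NCI-H1688 small cell lung cancer cells was assessed with Cell Counting Kit-8 by absorbance at 450 nm, in triplicate, after a 24 h exposure to a natural compound library (TargetMol) at 30 µM at 37°C and 5% CO2. The cells had been seeded at 3 × 10^3 cells/well in 96-well plates 24 h before treatment. Inhibition of cell viability is reported as a fraction, derived from viability normalised against untreated cells.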

SMILES	inhibition of cell viability
C=C1C(=O)O[C@@H]2/C=C(\C)CC/C=C(\C)CC[C@@H]12 [Costunolide]	0.333 (inactive)
NCCCC(=O)O [4-Aminobutyric acid]	-0.231 (inactive)
CNC[C@@H](O)c1ccc(O)c(O)c1 [L-Adrenaline]	0.0228 (inactive)
CC(=O)O[C@H]1C(=O)[C@@]2(C)[C@H]([C@H](OC(=O)c3ccccc3)[C@]3(O)C[C@H](OC(=O)[C@H](O)[C@@H](NC(=O)c4ccccc4)c4ccccc4)C(C)=C1C3(C)C)[C@]1(OC(C)=O)CO[C@@H]1C[C@@H]2O [Paclitaxel]	0.555 (active)
COc1cc(-c2oc3cc(O)cc(O)c3c(=O)c2O)ccc1O [Isorhamnetin]	-0.0139 (inactive)
CC12CCC(CC1)C(C)(C)O2 [Eucalyptol]	-0.192 (inactive)
C=CC1=C(C)/C(=C/c2[nH]c(Cc3[nH]c(/C=C4\NC(=O)C(C)=C4C=C)c(C)c3CCC(=O)O)c(CCC(=O)O)c2C)NC1=O [Bilirubin]	0.0432 (inactive)
O=C1c2cccc(O)c2C(=O)c2c(O)cccc21 [Antrapurol]	0.783 (active)
O=C(O)CCCCC1CCSS1 (configuration not stated) [Alphalipoic acid]	0.0038 (inactive)
CC1(C)C2CCC1(C)C(O)C2 (configuration not stated) [Borneol]	0.16 (inactive)
C[N+](C)(C)CC(O)CC(=O)[O-] (racemic) [DL-Carnitine]	0.00503 (inactive)
C=CC[C@@H]1/C=C(\C)C[C@H](C)C[C@H](OC)[C@H]2O[C@@](O)(C(=O)C(=O)N3CCCC[C@H]3C(=O)O[C@H](/C(C)=C/[C@@H]3CC[C@@H](O)[C@H](OC)C3)[C@H](C)[C@@H](O)CC1=O)[C@H](C)C[C@@H]2OC [Tacrolimus (FK506)]	0.0216 (inactive)
C[C@H]1[C@@H](O)O[C@@H]2O[C@@]3(C)CC[C@H]4[C@H](C)CC[C@@H]1[C@@]24OO3 [Dihydroartemisinin]	0.644 (active)
C[C@H]1CC[C@@]2(OC1)O[C@H]1C[C@H]3[C@@H]4CC[C@@H]5C[C@@H](O)CC[C@]5(C)[C@H]4CC[C@]3(C)[C@H]1[C@@H]2C [Sarsasapogenin]	-0.0422 (inactive)
COc1c2occc2c(OC)c2c(=O)cc(C)oc12 [Khellin]	0.168 (inactive)
COc1cc(O)c2c(c1)C(=O)c1cc(C)cc(O)c1C2=O [Rheochrysidin]	0.0809 (inactive)
Cc1ncc(C[n+]2csc(CCO)c2C)c(N)n1 [Thiamine hydrochloride]	-0.123 (inactive)
CN(N=O)C(=O)N[C@@H](C=O)[C@@H](O)[C@H](O)[C@H](O)CO [Streptozocin]	0.214 (inactive)
C[C@@H]1CC[C@@]2(OC1)O[C@H]1C[C@H]3[C@@H]4CC=C5C[C@@H](O)CC[C@]5(C)[C@H]4CC[C@]3(C)[C@H]1[C@@H]2C [Diosgenin]	-0.279 (inactive)

SMILES	inhibition of cell viability
O=C(O)C=CC=Cc1ccccc1 [5-Phenyl-2,4-pentadienoic acid]	-0.102 (inactive)
O=c1ccc2ccc(O)c(O)c2o1 [Daphnetin]	-0.0337 (inactive)
Cn1c(=O)c2nc[nH]c2n(C)c1=O [Theophylline]	-0.0544 (inactive)
C[N+](C)(C)CC(=O)O [Betaine hydrochloride]	-0.247 (inactive)
O=C(/C=C/c1ccc(O)c2oc(-c3ccc(O)c(O)c3)cc12)O[C@H](Cc1ccc(O)c(O)c1)C(=O)O [Salvianolic Acid C]	0.0822 (inactive)
C/C=C1\[C@H]2C=C(C)C[C@]1(N)c1ccc(=O)[nH]c1C2 [(-)-Huperzine A (HupA)]	0.178 (inactive)
C=C(C)[C@@H]1CC[C@]2(C)CC[C@]3(C)[C@H](CC[C@@H]4[C@@]5(C)CC[C@H](O)C(C)(C)[C@@H]5CC[C@]43C)[C@@H]12 [Lupeol]	0.287 (inactive)
O=c1c(-c2ccc(O)cc2)coc2cc(O)cc(O)c12 [Genistein]	0.7 (active)
C=C1C[C@@]23CC[C@H]4[C@@](C)(CCC[C@@]4(C)C(=O)O[C@@H]4O[C@H](CO)[C@@H](O)[C@H](O)[C@H]4O)[C@@H]2CC[C@]1(O[C@@H]1O[C@H](CO)[C@@H](O)[C@H](O)[C@H]1O[C@@H]1O[C@H](CO)[C@@H](O)[C@H](O)[C@H]1O)C3 [Stevioside]	-0.031 (inactive)
CC(C)=CCC[C@](C)(O)[C@H]1CC[C@]2(C)[C@@H]1[C@H](O)C[C@@H]1[C@@]3(C)CC[C@H](O)C(C)(C)[C@@H]3CC[C@]12C [(20S)-Protopanaxadiol]	-0.0275 (inactive)
COc1cc2c(cc1OC)[C@@H]1Cc3ccc(OC)c(OC)c3CN1CC2 [Rotundine, TETRAHYDROPALMATINE HYDROCHLORIDE]	-0.254 (inactive)
NC(=O)c1cccnc1 [Nicotinamide]	0.0846 (inactive)
N[C@@H]1CONC1=O [D-Cycloserine]	0.0589 (inactive)
CC[C@]12CCCN3CCc4c(n(c5ccccc45)[C@@](O)(C(=O)OC)C1)[C@@H]32 [Vincamine]	0.408 (inactive)
CC(=O)OC/C=C(C)/C=C/C=C(C)/C=C/C1=C(C)CCCC1(C)C [Retinyl acetate]	-0.265 (inactive)
O=C1O[C@H]([C@@H](O)CO)C(O)=C1O [L(+)-Ascorbic acid]	0.195 (inactive)
CC1(C)O[C@H]2CC(=O)OC[C@]23[C@H]2CC[C@@]4(C)[C@H](c5ccoc5)OC(=O)[C@H]5O[C@]54[C@]2(C)C(=O)C[C@@H]13 [Limonin]	-0.0414 (inactive)
CC(=O)c1ccc(O)c(C(=O)O)c1 [5-Acetylsalicylic acid]	0.0598 (inactive)

— the supplement of paper PMC11634586
